Results on 101 molecules are retold here after PubChem BioAssay AID1209 (Sanford-Burnham Center for Chemical Genomics, 2008).

Structures are written as SMILES. The whole screen tested about 190,000 compounds, of which about 810 (0.43%) were called active. The list comes from a sample in which actives are over-represented; it also holds similar structures and randomly drawn compounds. A number with no mark means an inactive call. Rule as the data show it: active = inhibition above about 50%; inactive = the rest.

Chain of Mannose-6-phosphate isomerase (Homo sapiens) (P34949 whole entry, looked up): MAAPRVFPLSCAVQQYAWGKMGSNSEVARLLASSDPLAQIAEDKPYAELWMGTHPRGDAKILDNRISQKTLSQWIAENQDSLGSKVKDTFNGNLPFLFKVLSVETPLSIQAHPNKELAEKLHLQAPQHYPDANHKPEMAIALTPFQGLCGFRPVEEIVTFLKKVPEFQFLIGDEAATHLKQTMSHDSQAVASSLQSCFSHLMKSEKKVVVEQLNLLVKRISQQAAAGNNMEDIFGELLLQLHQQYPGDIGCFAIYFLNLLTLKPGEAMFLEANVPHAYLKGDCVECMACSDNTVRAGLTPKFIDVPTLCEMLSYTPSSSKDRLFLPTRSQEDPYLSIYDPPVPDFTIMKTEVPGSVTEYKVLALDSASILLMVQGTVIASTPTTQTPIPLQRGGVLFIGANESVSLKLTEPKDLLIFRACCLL

This assay has as its target Mannose-6-phosphate isomerase (Homo sapiens) (UniProt P34949). The assay can be described thus: MPI enzyme activity inhibition – biochemical, fluorescence intensity, coupled assay, primary screen (AID 1209).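 Also: plate controls were DMSO vehicle for no effect and wells lacking substrate for full effect.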 The settings on record: purified PMI enzyme, at 20 µM, active compounds read high.
One may read the inhibition as the drop in the measured response relative to a control, in per cent. In the case of `COc1cc(OC)c(C2CC(=O)N3CN(c4ccccc4)CSC3=C2C#N)cc1OC` (stereo unspecified), the inhibition was 41.2%. Turning to `COC(=O)c1c(NC(=O)c2ccco2)sc(C)c1C`, the inhibition is 5%. In the case of `Cc1cccc(CSC2=NCCN2C(=O)C2CC2)c1`, the inhibition is 5.8%. In the case of `O=C(/C(=N/N=C/c1ccc(O)c(O)c1O)c1ccccc1)c1ccccc1` it was 55.5% (active); in that of `O=C(NCc1ccccc1)c1cccc(OCC(=O)N2CCN(C(=O)c3ccco3)CC2)c1`, 2%. In the case of `Cc1ccc(C)n1-c1cc(S(=O)(=O)N2CCOCC2)ccc1N1CCCC1` it was 9.8%; in that of `CCOC(=O)N1CCC(n2c(SCC(=O)NCCC3=CCCCC3)nc3ccccc3c2=O)CC1`, 8.6%.

For the molecule `C=CCn1c(COc2ccc3c(c2)CCCC3)nnc1SCC(=O)Nc1cccc(SC)c1`, the inhibition is 15%. Then `Cc1ccccc1NC(=O)C1c2cccc[n+]2CC(=O)N1c1c(C)cccc1C` (stereo unspecified), with 91.6% (active).

On to `CCOc1ccc(Cn2nnc(C(=O)Nc3cc(C)cc(C)c3)c2N)cc1`, for which the inhibition was 18.5%.

Turning to `Oc1ccc(/C=N\Nc2cc(N3CCOCC3)nc(N3CCOCC3)n2)c(O)c1`, the inhibition was 32.2%. For the molecule `O=C(NCCN1CCOCC1)NC1(C(F)(F)F)Oc2ccccc2O1`, the inhibition is 8.2%. On to `O=C(NN1CCN(Cc2ccccc2Cl)CC1)c1ccc(Br)cc1`, for which the inhibition is -9.1%. As to `COc1cc(O)c2c(c1)OC(c1ccc(O)cc1)CC2=O` (stereo unspecified), the inhibition was -1.3%. Turning to `O=C(CC(SCCO)c1ccc2c(c1)OCO2)c1ccco1` (stereo unspecified), the inhibition was 10.7%. In the case of `COc1ccc2c(C)c(Cl)c(=O)oc2c1` it was 3.5%. Regarding `CN(/N=C/c1ccc(Br)o1)C1=NS(=O)(=O)c2ccccc21`, the inhibition is -7.5%.

As for `Cc1nc([N+](=O)[O-])nn1C12CC3CC(CC(Br)(C3)C1)C2`, the inhibition was 75% (active). With `Cc1ccc(/C=C2\SC(=S)N(Cc3ccccc3)C2=O)o1`, the inhibition is 18.3%. For the molecule `Cc1ccc(OCC(=O)Nc2ccc(-c3nc4ncccc4o3)cc2)c(C)c1`, the inhibition is 97.8% (active). Turning to `CC1CCN(c2ccc(NC(=O)Cc3ccccc3)cc2)CC1`, the inhibition is 13.5%. In the case of `Cc1ccc2c(c1)CCCN2C(=O)c1ccco1` it was 0.8%. `CCOC(=O)c1c(C)oc2c1c(C(c1ccccc1)N1CCOCC1)c(O)c1ccccc12` (stereo unspecified): the inhibition is 37%. On to `CC(=O)N1c2ccccc2C(C)(C)C2CCC(C)CC21` (stereo unspecified), for which the inhibition is 0.8%.

As to `COc1ccc(N=Nc2cnc(C)nc2-c2ccccc2)cc1`, the inhibition is 3.6%. With `C[C@@H]1C=C(C(=O)O)O[C@H](OCc2ccc(CO)cc2)C1`, the inhibition was 6%. As to `O=C1CCN2C=Nc3cccc4ccc1c2c34`, the inhibition was 84.5% (active). Then `CN(C)c1cccc(C(=O)OCC(=O)Nc2nccs2)c1`, with -1.5%. As for `O=C(Nc1ccc(F)cc1)Nc1ccc(N2CCOCC2)c2nonc12`, the inhibition is 15.4%.

For `COc1ccc(/C=C/C(=O)OCC(=O)Nc2c(C)cccc2C)cc1`, the inhibition was -7.6%. With `CSc1nccc(Oc2cccc(C#N)c2)n1`, the inhibition was -4.1%. Then `CCOc1ccc(-c2nnc(-c3ccccc3)o2)cc1`, with -0.3%. `Cc1c(C)n(C(=O)CN2CCC(C(N)=O)CC2)c2ccccc12`: the inhibition was 7.2%.

For `CCOC(=O)Cn1nc(C)c([N+](=O)[O-])c1C`, the inhibition is -27.5%.

With `O=C(CCc1ccccc1)Nc1cc(C(=O)O)cc(C(=O)O)c1`, the inhibition is -2%. In the case of `CN=C(c1ccco1)n1c(=S)nc(-c2ccco2)n(C)c1=S` it was 51.4% (active).

On to `Cc1ccc2[nH]c(=O)c(C(c3nnnn3C3CCCC3)N3CCCc4ccccc43)cc2c1` (stereo unspecified), for which the inhibition is 57.3% (active). Take `Cc1ccc(-c2nc(N)sc2-c2ccc(C)cc2)cc1`: the inhibition is 13.3%. For `CCOc1c(Cl)cc(CNC(C)(C)CC(C)(C)C)cc1OC`, the inhibition is 4.6%. Consider `O=C(CCN1CCC(c2ccccc2)C1)c1ccc2c(c1)OCCO2` (stereo unspecified), for which the inhibition is 47.6%. As to `O=C(OCC1O[C@@H](OC(=O)c2cc(O)c(O)c(O)c2)[C@@H](OC(=O)c2cc(O)c(O)c(O)c2)[C@@H](OC(=O)c2cc(O)c(O)c(O)c2)[C@@H]1OC(=O)c1cc(O)c(O)c(O)c1)c1cc(O)c(O)c(O)c1` (stereo partly specified), the inhibition was 57.2% (active). Consider `COc1cc(/C=C2\SC(=Nc3ccccc3)N(CCc3c[nH]c4ccccc34)C2=O)ccc1OC(C)C(=O)O` (stereo unspecified), for which the inhibition is 8%. With `CC(C)=C1SC(N2CCN(c3ccc(Cl)cc3)CC2)=NC1=O`, the inhibition is 0.9%. Regarding `O=C(Nc1nc(-c2cccs2)cs1)c1cc2ccccc2oc1=O`, the inhibition was -3.3%. As to `CCNC(=O)c1sc(=S)n(CC)c1N`, the inhibition was 6.5%. Turning to `CCOC(=O)c1c(C)oc2c1c(C(c1ccncc1)N1CCOCC1)c(O)c1ccccc12` (stereo unspecified), the inhibition was 21%. In the case of `O=C1c2ccccc2C(=O)N1CCc1c[nH]c2ccc(O)cc12` it was 22.1%. Regarding `CS(=O)(=O)N1CCN(C2CCN(Cc3ccccc3)CC2)CC1`, the inhibition is -0.6%. Turning to `O=C(NC1CCCCCC1)C(=S)N1CCCC1`, the inhibition is 4.7%.

As for `c1ccc(Nc2cccc(Nc3ccccc3)c2)cc1`, the inhibition is 21%. Consider `COc1ccc(C2(O)CCN(C(=O)c3c(F)cccc3F)CC2)cc1`, for which the inhibition is 2.8%. In the case of `COC(=O)C1=C(C(=O)OC)SC2(S1)C(C(=O)OC)=C(C(=O)OC)SC1=C2c2cccc(C)c2NC1(C)C`, the inhibition is 24.5%. Consider `O=C(NCc1ccccn1)c1ccc(N2CCCC2)c([N+](=O)[O-])c1`, for which the inhibition is -10.4%. In the case of `Cc1ccccc1N1C(=O)CSC1=C(C#N)C#N` it was -15.3%; in that of `CCN(CC)S(=O)(=O)c1ccc(NC(=O)c2cc(-c3cccs3)nc3ccccc23)cc1`, -4.8%.

With `CC(=O)Nc1cccc(C(=O)O)n1`, the inhibition was 6.7%.

In the case of `Cc1c(Cc2ccccc2)c(=O)oc2c(CN(C)C)c(O)c(Cl)cc12`, the inhibition was 1.2%. As for `COc1ccccc1NC(=O)CCN1CCCCCC1`, the inhibition was -1.2%. Regarding `COc1ccc(Cc2noc(-c3ccc(OC)c(OC)c3)n2)cc1OC`, the inhibition is 1.8%. Then `CC(C)CC(C(=O)NC1CCCC1)N(Cc1cccs1)C(=O)c1snc(C(N)=O)c1N` (stereo unspecified), with 13%; and `Cc1nn(C)c(C(=O)N/N=C/c2ccc(C(F)(F)F)cc2)c1[N+](=O)[O-]`, with 1.6%; and `CCN(CC)S(=O)(=O)c1ccc(N2CCOCC2)c(NC(=O)c2cc(-c3ccccn3)nc3ccccc23)c1`, with 15.6%. Take `CCCCCCSc1nnc(-c2cnn(-c3ccccc3)c2-n2cccc2)n1C`: the inhibition was 16.4%. Then `COc1cc2c(C(=O)OCCN(C)C)c(CSc3ccccc3)n(C)c2cc1Br`, with 3.3%. Regarding `CC(=O)Nc1nc(SCc2ccc(Cl)cc2Cl)n[nH]1`, the inhibition was 2%. Consider `CCOC(=O)c1c(C)oc2c1cc(O)c1ccccc12`, for which the inhibition was 13.4%. For `COC(=O)c1ccccc1NC(=O)c1sc(=S)n(C)c1N`, the inhibition was -14.8%. Consider `COc1ccccc1-n1c(-c2ccc(NS(C)(=O)=O)cc2)n[nH]c1=S`, for which the inhibition was -0.6%. In the case of `O=C(NNC(=O)C(c1ccccc1)c1ccccc1)c1ccccn1`, the inhibition was 10.3%. Turning to `CCc1ccccc1NC(=O)c1cc(C2CC2)on1`, the inhibition was -4.9%.

Consider `COc1ccc(NC(=O)c2ccc(S(=O)(=O)N3CCOCC3)cc2)c(OC)c1`, for which the inhibition was 7.2%. In the case of `C=CCn1c(SCC(=O)Nc2nc(C)cs2)nnc1C(NC(=O)c1ccccc1)C(C)C` (stereo unspecified), the inhibition is 5.4%. In the case of `CN(CCC1CCOCC1)C(=O)CC1C(=O)NCCN1C/C=C/c1ccccc1` (stereo unspecified) it was 5.6%; in that of `CC1CCc2c(sc(NC(=O)COC(=O)C3CCCO3)c2C#N)C1` (stereo unspecified), -3.7%; in that of `On1nnc2ccc3ccccc3c21`, -9.6%. Then `COc1ccc(-n2ccnc2SCC(=O)NC2CCCC2)c(OC)c1`, with -3.3%. For the molecule `COc1ccc(N(C)C(=S)Nc2ccc3nc(C)c(C)nc3c2)cc1`, the inhibition is 53.7% (active). Take `COc1ccc(OC)c(C2CC(=O)N3CN(c4cccc(Cl)c4)CSC3=C2C#N)c1` (stereo unspecified): the inhibition is 16.5%. With `COC(=O)c1sc(=S)n(-c2cc(F)ccc2F)c1N`, the inhibition is 55.8% (active). As for `Cc1cc(C(=O)NNC(=S)Nc2ccccc2C)cs1`, the inhibition was 70.7% (active). As to `COc1ccc(/C(N)=N/OC(=O)CSc2ccc(C)cc2)cc1OC`, the inhibition was 14.6%. Take `COc1ccc(/C=N/NC(=O)c2nn(-c3ccc(Cl)cc3)c(=O)c3c(N)scc23)cc1`: the inhibition is 50.7% (active). In the case of `COc1cc(OC)cc(C(=O)NC(=S)Nc2cccnc2)c1`, the inhibition was 13.1%. As to `CCOC(=O)c1sc(NC(=O)CSc2nnc(Cc3ccccc3)o2)c(C#N)c1C`, the inhibition was 72.4% (active). Regarding `CCc1c(C)nc2ncnn2c1NC1CCCc2ccccc21` (stereo unspecified), the inhibition was 15%. Then `CCOc1ccc(NC(=O)NCC2CCN(c3ccc(OC)cc3)C2)cc1` (stereo unspecified), with 23.3%; and `C#CCNc1cc(-c2ccccc2)nc2ncnn12`, with -2.5%. As to `CCCC(=O)N1c2ccccc2C(=C2SC(C(=O)OC)=C(C(=O)OC)S2)C(=S)C1(C)C`, the inhibition was 62.1% (active).

As to `COc1cc(/C=C/C(=O)CC(=O)/C=C/c2ccc(O)c(OC)c2)ccc1O`, the inhibition is 5.3%. With `Cc1ccc(O)c(/C=N/NC(=O)c2[nH]ncc2Br)c1`, the inhibition was -11.3%. In the case of `COc1ccc(N/C=C2\CCOC2=O)cc1`, the inhibition was -13%. Consider `COc1cc(-c2nnc(-c3cc(OC)c(OC)c(OC)c3)o2)cc(OC)c1OC`, for which the inhibition is 7.6%. In the case of `CCOC(=O)c1sc(N/N=C/c2cccc(C)c2)nc1C`, the inhibition was 7.8%.

For the molecule `O=C(c1cc(-c2ccco2)on1)N1CCN(c2ccccc2)CC1`, the inhibition was 53.5% (active). Turning to `CN(C(=S)Nc1ccc(SC(F)F)cc1)c1ccc(O)cc1`, the inhibition is 77.2% (active). With `Cc1ccc(Nc2nc(=O)c3cccnc3s2)cc1`, the inhibition is 1.7%. With `NS(=O)(=O)c1ccc(CCNC(=O)CSc2ccc3ccccc3c2)cc1`, the inhibition was -13.1%. Then `COc1cccc(C(c2sc3nc(C)nn3c2O)N2CCc3ccccc3C2)c1` (stereo unspecified), with 65.3% (active). With `Cc1sc(/N=C/c2c(O)ccc3ccccc23)c(C#N)c1C`, the inhibition is -6%. In the case of `O=C(CCCOc1ccccc1)N1CCN(c2ccccn2)CC1` it was 0.9%; in that of `COc1ccc2c(c1)CC/C(=C\Nc1ccc3c(c1)OCO3)C2=O`, 89.9% (active).
